From PubChem
The list is not random: actives were taken first. Their share in the collection is about 11%.
PNC assembly inh = blocks assembly of the perinucleolar compartment. PC3M PTB-GFP, PNC prevalence imaging, 16 h; active compounds read low. activity change (PNC), negative = inhibition, % at 10 µM. 140,000 compounds, 3.1% hits. AID 2417;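 active = readout at or below -70, meaning at least 70% loss of cells showing the perinucleolar compartment, a nuclear body marking cancer cells; inconclusive = readout between -30 and a set limit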;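 note: plate controls were DMSO wells for no effect and camptothecin positive control wells for full effect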
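PC3M cells stably expressing PTB-GFP, 750–1000 cells/well, treated 16 h at 37 °C with compound (23 nl of library stock), in duplicate. After paraformaldehyde fixation and Hoechst stain, imaged at 20x; PNC prevalence scored by image analysis.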
ALDH1A1 inh = blocks purified human ALDH1A1 activity; P00352; Purified ALDH1A1, NADH fluorescence, propionaldehyde substrate; Potency, µM (doses to about 75.3 µM), inactives show top-dose activity, negative = inhibition, most hits filed as inhibitors; 220,000 compounds, 7.3% hits; AID 1030;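 note: potency is the fitted concentration of half-maximal effect; plate controls were no enzyme wells and a reference inhibitor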
Target sequence (P00352 whole entry, looked up): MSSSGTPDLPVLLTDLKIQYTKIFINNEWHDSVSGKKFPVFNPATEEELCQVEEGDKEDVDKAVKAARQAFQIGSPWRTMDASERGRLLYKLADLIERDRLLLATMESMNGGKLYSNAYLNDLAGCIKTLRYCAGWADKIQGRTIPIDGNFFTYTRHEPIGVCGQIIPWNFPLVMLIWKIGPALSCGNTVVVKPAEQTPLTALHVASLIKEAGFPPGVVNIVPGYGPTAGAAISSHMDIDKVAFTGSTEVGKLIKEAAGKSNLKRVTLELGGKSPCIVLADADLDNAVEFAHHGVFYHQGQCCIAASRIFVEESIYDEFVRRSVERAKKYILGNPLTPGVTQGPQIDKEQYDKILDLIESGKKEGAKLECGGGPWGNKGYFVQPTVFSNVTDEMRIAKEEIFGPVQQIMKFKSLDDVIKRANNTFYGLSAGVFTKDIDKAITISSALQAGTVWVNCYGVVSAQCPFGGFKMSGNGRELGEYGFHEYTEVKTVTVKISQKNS
JMJD2E inh = JMJD2E (human) inhibition; Potency, µM (series often up to 57.1 µM), inactives show at the highest dose activity change, negative = inhibition, most hits filed as inhibitors; 230,000 compounds, 1.6% hits; AID 2147; JMJD2E catalytic domain, FDH-coupled NADH fluorescence (FDH is formaldehyde dehydrogenase);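 note: potency is the fitted concentration of half-maximal effect; 0% = wells with enzyme and -100% = buffer wells without enzyme; nearly all actives have a fitted effect of over 50% in size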
HPGD inh = blocks human HPGD enzyme activity; Potency, µM, without a hit: at the top dose activity change, negative = inhibition, hits mostly inhibitors; P15428; AID 894; 150,000 compounds, 4.3% hits; purified HPGD, NADH fluorescence kinetic, PGE2 substrate; note: potency is the fitted concentration of half-maximal effect
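20 nM HPGD preincubated 15 min at room temperature with compound in 50 mM Tris-HCl pH 8, 0.01% Tween 20. Started with 1 mM NAD+ and 30 uM prostaglandin E2; NADH fluorescence (360/450 nm) read 5 times over 30-s intervals, last minus first.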
Numbers without * were called inactive; ? = inconclusive; nt = no result shown; ! = not confirmed by another sample; [ ] = dose if it differs, or a comment. Unless noted, calls come from the whole dose curve; as a rule, active = well fitted inhibition curve with a large enough effect (not every such curve was filed as active); inconclusive = small, poorly fitted or top-dose-only effect, or another doubt; inactive = no such curve, though single readings can be large or run the other way. Unless noted, % is set by controls: 0 for no effect and ±100 for the full control effect.

SMILES	PNC assembly inh	ALDH1A1 inh	JMJD2E inh	HPGD inh
CC(C)Br	nt	10%	nt	-3%
CCCCC(=O)N/N=C/c1c(O)n(CCc2ccc(OC)c(OC)c2)c(=O)[nH]c1=O	21	1%	22µM*	-22%
C[C@@H]1O[C@@H](O[C@H]2CC[C@]3(C=O)C4CC[C@]5(C)[C@@H](C6=CC(=O)OC6)CC[C@]5(O)[C@@H]4CC[C@]3(O)C2)[C@H](O)[C@H](O)[C@H]1O (stereo partly drawn)	nt	3%	-3%	-2%
CCCN1CCCC2Cc3nc(N)ncc3CC21 (stereo not drawn)	nt	12%	nt	nt
O=C(N/N=C/c1c(O)n(CCC2=CCCCC2)c(=S)[nH]c1=O)c1ccccc1	22	?	?	?
O=C(N/N=C/c1c(O)n(Cc2ccc(F)cc2)c(=O)[nH]c1=O)c1ccccc1	nt	3%	?	nt
COc1cc2[nH]c(=S)n(-c3ccccc3)c(=O)c2cc1OC	nt	1.6µM*	-3%	nt
CC(C)(O)[C@@H]1C2OC(=O)[C@@H]1[C@]1(O)C[C@H]3O[C@]34C(=O)O[C@H]2[C@]14C	nt	?	?	-16%
Cc1cc(OCC(=O)Nc2c(C)n(C)n(-c3ccccc3)c2=O)c2c3c(c(=O)oc2c1)CCC3	20	3.2µM*	?	?
Cc1ccc(OCC(=O)NCCN2CCN(C(=O)COc3ccc(C)cc3)CC2)cc1	-107*	?	-5%	-3%
CC(C)C(O)(C(=O)OC[C@@H]1CC[N+]2([O-])CCCC12)C(C)O (stereo partly drawn)	nt	8%	-5%	-3%
Cc1cc(C)nc(/N=C/c2c(O)n(C)c(=O)n(C)c2=O)n1	-4	?	?	-4%
C=CC1CC=CCC1 (stereo not drawn)	nt	22µM*	nt	-10%
CNC(=O)O/N=C(/C)SC	nt	-3%	-2%	-4%
Cn1c(O)c(/C=N/NC(=O)c2ccncc2)c(=O)n(C)c1=S	nt	nt	32µM*	nt
O=C(Nc1ccc(OC(=O)N2CCCC2)cc1)N1CCOCC1	-100*	4%	-14%	-9%
CC(C)CN(CC(C)C)c1ccc(C=C2C(=O)NC(=S)NC2=O)cc1[N+](=O)[O-]	4	11µM*	?	8.9µM*
C=CC(C)(C)c1c2c(c(O)c3c(=O)c4ccc(O)c(O)c4oc13)C=CC(C)(C)O2	nt	-2%	?	-9%
CCC(C)N1C(=O)/C(=C\c2cnc(N(C)C)nc2)C(=O)NC1=S (stereo not drawn)	nt	-9%	-13%	nt
CCN(CC)c1ccc(C=C2C(=O)NC(=S)NC2=O)cc1	nt	0.11µM*	?	nt
COc1ccc(C2NCc3ccc4c(c3-n3cccc32)OCO4)cc1O (stereo not drawn)	-108*	-6%	1%	-12%
O=c1[nH]c(=O)n(Cc2ccc(F)cc2)c(O)c1C=NCc1cccnc1	?	-7%	-8%	16µM*
NC(=O)[C@@H]1CCCN1C(=O)[C@H](Cc1ccccc1)NC(=O)[C@@H]1CCCN1C(=O)[C@@H](N)Cc1ccc(O)cc1	nt	1%	nt	nt
CC(ON1CC1(C(F)(F)F)C(F)(F)F)(C(N)=O)C(N)=O (stereo not drawn)	-93*	8%	7%	-5%
CC1(C)N=C(N)N=C(N)N1c1cccc(C(=O)Nc2ccc(S(=O)(=O)F)cc2)c1	nt	-1%[13.5 µM]	nt	-3%
SMILES	PNC assembly inh	ALDH1A1 inh	JMJD2E inh	HPGD inh
CCCCC/C=C\C=C\[C@H](CCCCCCCC(=O)O)OO	nt	2%	-4%	-2%
N[C@H](Cc1ccc2oc3cc(=O)c4ccccc4c-3nc2c1)C(=O)O	nt	?	nt	-10%
COc1ccc(CCn2c(O)c(/C=N/NC(=O)c3ccncc3)c(=O)[nH]c2=O)cc1OC	?	?	10µM*	?
N#CC1(O)CCCCC1	nt	28µM*	nt	-5%
Cc1ncc(CN2CC=C(c3ccccc3)CC2)c(N)n1	nt	?	-27%	-11%
CCn1nc(-c2ccccc2)nc2c(=O)n(C)c(=O)nc1-2	-100*	?	28µM*	-14%
O=C(Cl)C(Cl)(Cl)Cl	nt	-5%	nt	-2%
CCCCC(=O)N/N=C/c1c(O)n(CC)c(=S)[nH]c1=O	-10	-7%	?	-6%
C=C(CC1CC(O)[C@]2(C)OC3CC4OC5C[C@]6(C)O[C@]7(C)CCC8OC9C[C@]%10(C)OC%11C(C)=CC(=O)OC%11CC%10OC9C[C@@H](C)C8OC7CC6O[C@]5(C)C/C=C\C4OC3CC2O1)C(=O)O (stereo partly drawn)	nt	4µM*	2%	nt
CC[C@@H]1C(=O)OC[C@@H]1Cc1cncn1C	?	6%	25µM*!	-2%
ClC(Cl)Br	nt	3%	nt	-6%
CCC(=Nc1ccc(OC)cc1OC)c1c(O)n(C2CCCCC2)c(=O)[nH]c1=O	29	?	?	28µM*
O=C(N/N=C/c1c(O)n(Cc2ccccc2)c(=O)[nH]c1=O)c1ccncc1	nt	nt	20µM*	nt
Cc1cc(OC(=O)c2ccco2)c2c3c(c(=O)oc2c1)CCCC3	30	14µM*	-5%	-11%
c1ccc(CN2CCC3(CCc4ccccc43)CC2)cc1	nt	11%	4%	0%
Cc1cc(OCC(=O)O)c2c3c(c(=O)oc2c1)CCCC3	34	?	?	?
CCC(=O)c1c(O)n(C2CCCCCC2)c(=O)[nH]c1=O	10	25µM*	-25%	-8%
Cc1ccc(C)c(Cn2c(C(=O)O)c(C=O)c3ccccc32)c1	nt	19µM*	-15%	nt
Cc1cc(OC(=O)c2cccs2)c2c3c(c(=O)oc2c1)CCCC3	22	13µM*	-13%	-6%
Cc1ccc(Cn2ccc(NC(=O)c3cc(-c4ccco4)on3)n2)cc1	?	18µM*	-16%	-14%
O=C1Nc2cc(Cl)c(Cl)cc2N2CCNC[C@H]12	nt	?	-25%	-25%
COC(=O)c1c(C)n(Cc2ccco2)c2ccc(O)cc12	0	20µM*	-5%	-24%
CC(=NCCO)c1c(O)n(C2CCCCC2)c(=O)[nH]c1=O	7	?	4%	-6%
CN(C)c1ccc(/C=C2\CCCN=C2c2cccnc2)cc1	nt	?	?	-19%
O=C(Nc1ccc(OC(=O)N2CCCCC2)cc1)N1CCOCC1	nt	?	-9%	nt
SMILES	PNC assembly inh	ALDH1A1 inh	JMJD2E inh	HPGD inh
COc1ccc(-n2c(=S)[nH]c3c(sc(=S)n3-c3ccccc3)c2=O)c(OC)c1	nt	3.2µM*	-7%	nt
CCN(CC)CCCN=Cc1c(O)n(CCc2ccc(OC)c(OC)c2)c(=O)[nH]c1=O	5	22%	-6%	-9%
CN(C(=O)Cc1ccc(Cl)c(Cl)c1)[C@H](CN1CCCC1)c1cccc(N=C=S)c1	nt	?	-3%	-9%
COc1cc([C@H]2c3cc4c(cc3[C@@H](O)[C@@H]3COC(=O)[C@H]23)OCO4)cc(OC)c1OC	nt	-5%[20.9 µM]	-4%[25.5 µM]	3%
CCCCCCC(=O)N/N=C/c1c(O)n(CCCC)c(=S)[nH]c1=O	nt	9%	18µM*	nt
O=C(N/N=C/c1c(O)n(-c2ccccc2)c(=S)[nH]c1=O)c1ccccc1	nt	nt	28µM*	nt
CNC(=O)O/N=C/C(C)(C)S(C)=O (stereo not drawn)	nt	28µM*	nt	-10%
Cn1cc(C(=O)Cc2ccccc2)c2ccccc21	2	-14%	7%	-5%
CC(C)CON=O	nt	32µM*	nt	-1%
O=NN(CCO)CCO	nt	?	nt	-7%
